Rows were chosen to be rich in hits. Some 9.2% of all compounds tested hit in one or more screens of this group.
ELG1 repair inh – ELG1-dependent DNA repair inhibition; HEK293T ELG1-luciferase reporter, luminescence, 16 h; DNA damage induced by 5-fluorouridine; Potency, µM (doses to about 46.1 µM), usual class: inhibitors; hit rate 2.3% among 330,000; AID 504467; further: nearly all actives have a fitted effect of over 55% in size
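DMSO vehicle served as the neutral condition. Each well held 2,000 cells given 5-fluorouridine plus compound; after 16 hr at 37 °C/5% CO2, ONE-Glo was added and luciferase measured 30 min later.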
ELG1 genotoxic – genotoxicity induction in ELG1-luciferase HEK293T cells | HEK293T ELG1-luciferase reporter, luminescence, 16 h | Potency, µM (titrated, usually from 46 µM), hits mostly activators | hit rate 1.3% among 330,000 | AID 504466; further: nearly all actives have a fitted effect of over 60% in size
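Luminescence read-out: rising ELG1-luciferase signal, reflecting elevated ELG1 protein under genetic stress, flags genotoxic compounds. Cells were treated for 16 hr at 37 °C before ONE-Glo detection.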
NPC1 promoter act – NPC1 promoter activation | Potency, µM (top dose mostly 9.22 µM), usual class: activators | hit rate 2.4% among 320,000 | Huh7 NPC1 promoter luciferase reporter, 24 h; further: nearly all actives have a fitted effect of over 60% in size
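Compounds in DMSO were transferred onto Huh7 NPC1-luciferase reporter cells pre-incubated 2 h; after 24 h at 37 °C, Amplite reagent was dispensed and luminescence recorded 10 min later.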
SMN2 splice up – increases expression of the SMN2 splice variant. HEK293 SMN2-luciferase splicing reporter, luminescence, 30-36 h. Potency, µM (highest dose often 46.1 µM), hits mostly activators. hit rate 2.8% among 210,000; further: nearly all actives have a fitted effect of over 55% in size
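qHTS luciferase splicing reporter: luminescence rises when SMN2 exon 7 is included in transfected HEK293 cells. Compound exposure lasted 30-36 h at 37C, with 4.5 mM final sodium butyrate as control, followed by a ONE-Glo read.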
FLuc modulator – firefly luciferase modulation, counter-screen for miR-21 project; P08659; purified FLuc, Km substrates, luminescence inhibition; Potency, µM (doses to about 57.5 µM), usual class: inhibitors; hit rate 6.9% among 360,000; AID 588342; further: nearly all actives have a fitted effect of over 55% in size
Target sequence (P08659 whole entry, looked up): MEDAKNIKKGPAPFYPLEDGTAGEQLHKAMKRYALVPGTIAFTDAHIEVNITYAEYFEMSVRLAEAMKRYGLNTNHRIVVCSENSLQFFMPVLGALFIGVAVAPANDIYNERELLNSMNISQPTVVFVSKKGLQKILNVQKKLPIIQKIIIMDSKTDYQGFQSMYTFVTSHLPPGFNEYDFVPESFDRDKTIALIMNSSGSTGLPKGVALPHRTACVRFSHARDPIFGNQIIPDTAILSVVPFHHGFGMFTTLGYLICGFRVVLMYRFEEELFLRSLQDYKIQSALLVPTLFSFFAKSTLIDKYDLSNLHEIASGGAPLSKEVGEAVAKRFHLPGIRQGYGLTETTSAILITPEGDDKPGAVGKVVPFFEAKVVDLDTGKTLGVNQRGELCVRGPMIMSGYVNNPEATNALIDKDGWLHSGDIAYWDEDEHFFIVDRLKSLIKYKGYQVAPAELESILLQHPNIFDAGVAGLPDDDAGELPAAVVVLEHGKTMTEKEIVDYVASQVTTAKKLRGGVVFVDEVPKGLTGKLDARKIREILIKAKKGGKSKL
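Purified P. pyralis luciferase (10nM final) with 10uM D-luciferin and 10uM ATP (Km levels) in 50mM Tris acetate pH 7.5, 10mM Mg acetate, 0.01% Tween-20, 0.05% BSA; qHTS 6-point titration, ~60 µM downward; luminescence read.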
Rab9 prom act – activates the Rab9 promoter; Huh7 Rab9 promoter-luciferase reporter, luminescence, 24 h; Potency, µM (titrated, usually from 9.22 µM), actives largely listed as activators; hit rate 2.8% among 320,000; further: nearly all actives have a fitted effect of over 60% in size
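Cell-based reporter: Huh7 stable for Rab9 promoter-driven luciferase, plated in reduced-serum medium with 10% FBS at 1500 cells/well, compound-treated 24 h at 37 °C, luminescence read after 10 min reagent.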
Hits are given with their value; [ ] = remark or other dose. The call rests on the fitted dose curve; in most records, active means well fitted curve in the direction sought with a large enough effect; inconclusive means small, poorly fitted or top-dose-only effect, or another doubt; inactive means no such curve, though single readings can be large; an effect the other way counts as inactive or inconclusive.

What do the screens show for `COC(=O)[C@@H]1CCCN1C(=O)CCc1nnc(CCC2CCCCC2)o1`?
ELG1 repair inh: inconclusive; ELG1 genotoxic: inconclusive; NPC1 promoter act: inactive; SMN2 splice up: inconclusive; FLuc modulator: 19µM; Rab9 prom act: inconclusive

Results for Cc1cc(SCC(=O)c2ccccc2)nc(=O)[nH]1 ?
ELG1 repair inh: inconclusive; ELG1 genotoxic: inactive[9.26 µM]; NPC1 promoter act: 2.5µM; FLuc modulator: 15µM; Rab9 prom act: 4µM

What do the screens show for `COc1cccc(NC(=O)Nc2cc(C)on2)c1`?
ELG1 repair inh: inconclusive; ELG1 genotoxic: inactive; NPC1 promoter act: inactive; FLuc modulator: inconclusive; Rab9 prom act: inactive

How did CCC(=O)N(Cc1cc(=O)[nH]c2ccccc12)c1ccccc1 do in these assays?
ELG1 repair inh: inactive; ELG1 genotoxic: inactive; NPC1 promoter act: inactive; FLuc modulator: inactive; Rab9 prom act: inactive

How did Cc1csc(SCC(=O)Nc2nccs2)n1 do in these assays?
ELG1 repair inh: inconclusive; ELG1 genotoxic: inactive; NPC1 promoter act: inactive; FLuc modulator: inactive; Rab9 prom act: inactive

How did Cc1ccccc1OCCC(=O)OCC(=O)NC(=O)c1ccccc1 do in these assays?
ELG1 repair inh: inactive; ELG1 genotoxic: inactive; NPC1 promoter act: inactive; FLuc modulator: inactive; Rab9 prom act: inactive

How did c1ccc(CN2CCN(CCCNc3ccc4nnc(-c5ccccc5)n4n3)CC2)cc1 do in these assays?
ELG1 repair inh: 18µM; ELG1 genotoxic: inactive; NPC1 promoter act: inactive; SMN2 splice up: inactive; FLuc modulator: inactive; Rab9 prom act: inactive

How did COCCNC(=O)c1ccc2ccccc2n1 do in these assays?
ELG1 repair inh: inactive; ELG1 genotoxic: inactive; NPC1 promoter act: inactive; SMN2 splice up: inactive; FLuc modulator: inactive; Rab9 prom act: inactive

How did Cc1nc2sc(-c3ccccc3)cc2c(=O)[nH]1 do in these assays?
ELG1 repair inh: inconclusive; ELG1 genotoxic: 0.58µM; NPC1 promoter act: 0.63µM; SMN2 splice up: 13µM; FLuc modulator: 1.3µM; Rab9 prom act: 0.5µM

Results for O=C1C=C(c2ccc(Cl)c(C(F)(F)F)c2)C[C@@H](c2ccc(Cl)cc2)C1 ?
ELG1 repair inh: inactive; ELG1 genotoxic: inactive; NPC1 promoter act: inactive; FLuc modulator: inactive; Rab9 prom act: inactive

How did O=c1c2ccccc2nc(COc2ccccc2)n1/N=C/c1ccc(O)cc1O do in these assays?
ELG1 repair inh: inconclusive; ELG1 genotoxic: inactive; NPC1 promoter act: inactive; FLuc modulator: 17µM; Rab9 prom act: inactive

Results for Cc1nn(CC(=O)N(C)c2c(N)n(Cc3ccccc3)c(=O)[nH]c2=O)c(C)c1[N+](=O)[O-] ?
ELG1 repair inh: inactive; ELG1 genotoxic: inactive; NPC1 promoter act: inactive; FLuc modulator: inactive; Rab9 prom act: inactive

How did CCOC(=O)c1nn(-c2ccc([N+](=O)[O-])cc2)cc1O do in these assays?
ELG1 repair inh: inconclusive; ELG1 genotoxic: inactive; NPC1 promoter act: inactive; FLuc modulator: inconclusive; Rab9 prom act: inactive

How did O=C(O)c1cccc(NS(=O)(=O)c2ccc(C3CCCCC3)cc2)c1 do in these assays?
ELG1 repair inh: inactive; ELG1 genotoxic: inactive; NPC1 promoter act: inactive; SMN2 splice up: inactive; FLuc modulator: 27µM; Rab9 prom act: inactive

How did O=C(NCC1CCCO1)/C(=C/c1cn(-c2ccccc2)nc1-c1cccnc1)NC(=O)c1ccccc1 (stereo unspecified) do in these assays?
ELG1 repair inh: 21µM; ELG1 genotoxic: inactive; NPC1 promoter act: inactive; SMN2 splice up: inactive; FLuc modulator: inactive; Rab9 prom act: inactive

How did CCCCc1nc2ccccc2n2c(-c3ccc(OC)cc3)c3c(=O)n(C)c(=O)n(C)c3c12 do in these assays?
SMN2 splice up: inactive; FLuc modulator: inactive

How did COc1ccc(-c2cn3nc(N4CCCC(C(=O)NCc5ccccc5Cl)C4)sc3n2)cc1 (stereo unspecified) do in these assays?
FLuc modulator: 9.53µM

How did CCCCOc1ccc(CNC(=O)CN2C(=O)CCn3nc(-c4cn(C)c5ccccc45)cc32)cc1 do in these assays?
FLuc modulator: inactive

What do the screens show for `COCCCNC(=O)c1ccc(Cn2c(=O)c3ccccc3n(CC(=O)Nc3c(C)cccc3C)c2=O)cc1`?
SMN2 splice up: inconclusive; FLuc modulator: inactive

Results for CCOC(=O)[C@H]1[C@H]2COc3ccc(Cl)cc3[C@@H]2N2C(=O)c3ccc(Cl)cc3NC(=O)[C@@]12C ?
ELG1 repair inh: inactive; ELG1 genotoxic: inactive; NPC1 promoter act: inactive; FLuc modulator: inactive; Rab9 prom act: inactive

What do the screens show for `CC(/C=C1\SC(=S)N(CC(=O)O)C1=O)=C\c1ccccc1`?
ELG1 repair inh: inconclusive; ELG1 genotoxic: inactive; NPC1 promoter act: inconclusive; FLuc modulator: 17µM; Rab9 prom act: inactive

Results for O=C(O)c1cc(/C=C/C(=O)c2cc(F)ccc2O)c2c(c1)COCO2 ?
ELG1 repair inh: inconclusive; ELG1 genotoxic: inactive; NPC1 promoter act: inactive; FLuc modulator: 30µM; Rab9 prom act: inactive

What do the screens show for `O=C(c1ccco1)N1CCCC(c2nc(-c3ccc(S(=O)(=O)NCc4ccccc4)cc3)no2)C1` (stereo unspecified)?
ELG1 repair inh: 21µM; ELG1 genotoxic: inactive; NPC1 promoter act: inactive; SMN2 splice up: inactive; FLuc modulator: inactive; Rab9 prom act: inactive

What do the screens show for `CCOc1ccc(/C=C2\SC(=S)N(CC(=O)Nc3ccccn3)C2=O)cc1`?
ELG1 repair inh: inconclusive; ELG1 genotoxic: inactive; NPC1 promoter act: inactive; FLuc modulator: 21µM; Rab9 prom act: inactive

What do the screens show for `CC(C)CC(=O)Nc1ccc(-c2cn3cccnc3n2)cc1`?
ELG1 repair inh: inconclusive; ELG1 genotoxic: inconclusive; NPC1 promoter act: inconclusive; FLuc modulator: 15µM; Rab9 prom act: inactive

What do the screens show for `CCCCN(C(=O)CSc1nnc(Nc2ccc(C)c(C)c2)s1)c1c(N)n(Cc2ccccc2)c(=O)[nH]c1=O`?
ELG1 repair inh: inactive; ELG1 genotoxic: inactive; NPC1 promoter act: inactive; SMN2 splice up: 22µM; FLuc modulator: 1.1µM; Rab9 prom act: inactive

Results for Cc1ccc(C)c(N2CCN(C(=O)Cn3cnc4sc(C)c(S(=O)(=O)N5CCN(c6ncccn6)CC5)c4c3=O)CC2)c1 ?
SMN2 splice up: inactive; FLuc modulator: inactive

Results for Cc1c(NC(=O)c2ccc3c(c2)OCO3)cccc1-c1nc2ncccc2o1 ?
ELG1 repair inh: inconclusive; ELG1 genotoxic: inactive; NPC1 promoter act: inactive; SMN2 splice up: inactive; FLuc modulator: inconclusive; Rab9 prom act: inactive

What do the screens show for `CC(NS(=O)(=O)c1ccc(OCC(=O)NCc2ccncc2)cc1)c1ccccc1` (stereo unspecified)?
ELG1 repair inh: inactive; ELG1 genotoxic: inactive; NPC1 promoter act: inactive; FLuc modulator: inactive; Rab9 prom act: inactive

How did COc1ccc2[nH]c(C(=O)Nc3cccc(C)n3)cc2c1 do in these assays?
ELG1 repair inh: inconclusive; ELG1 genotoxic: inconclusive; NPC1 promoter act: 0.63µM; FLuc modulator: 1.2µM; Rab9 prom act: 0.5µM

What do the screens show for `C(=N\Nc1nc2ccccc2[nH]1)/c1cccc2nccnc12`?
ELG1 repair inh: inconclusive; ELG1 genotoxic: inconclusive; NPC1 promoter act: inactive; FLuc modulator: inconclusive; Rab9 prom act: inactive

Bioassay records from PubChem.
